From PubChem BioAssay
Polio RdRp inh: inhibitors of poliovirus RNA polymerase binding and polymerization; P03300; % elongation, % (compound at 16.7 µg/mL); 150,000 tested, 0.66% active; poliovirus polymerase elongation, fluorescence polarization; active compounds read low; in the data active = % elongation below about 90%
MbtI inh: blocks the Mycobacterium tuberculosis siderophore enzyme MbtI. inhibition, % (test concentration not listed). AID 493033. 100,000 tested, 0.89% active. purified MbtI enzyme, fluorescence intensity read-out. P9WFX0; in the data active = inhibition mostly above about 56%, no sharp cut-off; inactive = mostly below about 77%
Target sequence (P9WFX0 whole entry, looked up): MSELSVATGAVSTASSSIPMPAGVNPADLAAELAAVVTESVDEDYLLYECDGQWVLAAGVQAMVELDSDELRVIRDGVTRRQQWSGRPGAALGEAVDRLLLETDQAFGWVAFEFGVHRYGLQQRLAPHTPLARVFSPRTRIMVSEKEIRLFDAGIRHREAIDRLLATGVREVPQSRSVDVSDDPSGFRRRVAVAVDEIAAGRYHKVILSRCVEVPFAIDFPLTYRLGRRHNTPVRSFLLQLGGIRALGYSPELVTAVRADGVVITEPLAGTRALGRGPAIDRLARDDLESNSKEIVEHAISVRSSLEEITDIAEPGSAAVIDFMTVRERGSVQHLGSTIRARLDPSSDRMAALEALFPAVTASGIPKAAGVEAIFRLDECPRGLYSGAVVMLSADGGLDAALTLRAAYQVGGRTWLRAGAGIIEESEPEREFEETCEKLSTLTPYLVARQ
AID504770: growth inhibitors of E. coli YBA685 in a screen for V. cholerae RctB (chromosome II replication) inhibitors. E. coli YBA685 rctB-dependent plasmid, OD600 growth, 3 h; active compounds read low. z-score (no concentration beside the values). 130,000 tested, 0.27% active; in the data active = z-score below about -2, passing the limit was not always enough
MenB inh: blocks the Mycobacterium tuberculosis MenB enzyme | P9WNP5 | AID 540299 | inhibition, % (concentration not given with the values) | 100,000 tested, 0.43% active | MenB enzyme assay, absorbance read-out; in the data active = inhibition above about 21%, passing the limit was not always enough
Active calls of the source: *; x = not tested or not shown; ! = not active in a repeat. Shown are actives, neighbours in structure and some others; about 1.4% of the full set was active somewhere.

SMILES	Polio RdRp inh	MbtI inh	AID504770	MenB inh
Cc1ccc2cc(CNCC(C)O)c(=O)[nH]c2c1C (stereo unspecified)	101	54	0.2	-19
Cc1ccccc1OCCSc1nnc(-c2cccs2)o1	109	x	x	x
CN(C)S(=O)(=O)c1cccc(-c2nnc(SCc3cc(Cl)cc4c3OCOC4)n2N)c1	80*	86	1.6	-28
O=C(NN1C(=O)c2cccc3cccc(c23)C1=O)c1ccn[nH]1	103	176	0.6	-50
COC(=O)c1c(NC(=O)COc2ccc(Cl)cc2C)sc2c1CCCCC2	85*	x	x	x
CC1=CC(C)=NC2Nc3c(C)cc(C)cc3C(=N)C12 (stereo unspecified)	86*	52	0.05	-279
Cc1ccc(N2C(=O)CC(NCc3ccc(S(N)(=O)=O)cc3)C2=O)cc1Cl (stereo unspecified)	99	6	1.4	-21
O=c1[nH]snc1N1CCOCC1	x	2	-1.2	x
Cc1ccc(C)n1-c1cc(Cl)ccc1C(=O)O	84*	25	1.1	-6
CCOc1cc(CNCC(c2ccc(OC)cc2)N2CCCCC2)ccc1OC(C)C(=O)N(C)C (stereo unspecified)	99	-11	0.6	49*
O=C(NCCSc1nnnn1-c1ccccc1)c1ccccc1	103	-5	0.25	-13
CCc1cccc(NC(=O)c2ccc(CN3C(=O)C(C)=C(c4ccc(OC)cc4)S3(=O)=O)cc2)c1	8.0*	x	x	x
O=C(O)CCCS(=O)(=O)c1ccccc1	101	10	0.35	35*
COC(=O)c1sc(=S)n(-c2cccc(Cl)c2)c1N	95	94*	-0.85	-24
O=C1NC(=O)N(CCc2ccc(F)cc2)C(=O)/C1=C\c1ccc(O)c(O)c1	100	51*	-0.45	-33
CN(C)CCOC(=O)c1ccc2[nH]c3c(c2c1)CSCC3	99	50	1.2	5
Cc1cc(C(F)(F)F)c(C#N)c(=S)[nH]1	104	81	1.5	-33
CCc1onc(C)c1C(=O)Nc1ccc(Br)cc1F	108	-8	-0.2	-14
Cc1nc2cc3ccccc3cc2c(=O)n1CCCNC1CCCCC1	90*	x	1.4	-10
Cc1noc2[nH]c(=O)cc(C(F)(F)F)c12	104	92	-0.5	x
O=C(NCCN1CCN(c2ccccc2)CC1)c1ccc2c(=O)n(CCc3ccccc3)c(=O)[nH]c2c1	102	-5	-0.5	-20
CN(CC(=O)O)C(=S)c1ccccc1	76*	54*	-0.5	5
COc1ccc2c(c1)Cc1sc(NC(=O)c3ccccc3)nc1-2	x	x	0.6	x
O=C1CN(C(=O)CCCOc2cccc(Br)c2)c2ccccc2N1	107	1	-0.05	3
COc1ccc2c(c1)C(C(C#N)C#N)c1c(nc(N)c(C#N)c1N)O2 (stereo unspecified)	96	64	-3*	-25
SMILES	Polio RdRp inh	MbtI inh	AID504770	MenB inh
CCn1cc(C(=O)O)c(=O)c2cc(F)c(N3CCN(C)CC3)cc21	104	11	-6.9*	11
CCN(CC)c1ccc(C=C2C(=O)OC3(CCCC3)OC2=O)cc1	110	72*	-0.1	-96
CC(=O)N(/C=C1\Sc2ccccc2C1=O)N1CCCCC1	104	19	0.05	-21
Cc1ccc2o/c(=N\O)c(C(N)=O)cc2c1	100	100*	-1.6	-12
CC1=NN(c2ccccc2)C(=O)C1=C1SCCS1	102	11	-0.1	9
O=c1c(-c2ccc(I)cc2)[n+]([O-])c2ccccc2n1O	101	43	-0.7	-114
O=C(CC1Sc2ncnn2C1=O)Nc1ccccc1 (stereo unspecified)	100	100*	-0.4	-16
CCOC(=O)CSc1n[nH]c(=S)s1	101	90*	0.1	-21
NC(=O)N/N=C/c1cn(-c2ccccc2)nc1-c1ccccc1	100	-6	0.2	7
Cc1c(C)[n+]([O-])c2ccc3c(non3O)c12	101	13	-2.2*	-138
Cc1c(C(=O)CSc2ncc(C#N)c(N)n2)c2ccccc2n1C	102	x	0.15	30*
N#C/C(=C\c1ccco1)C(=O)Nc1ccccc1	104	4	-0.15	-78
CCOC(=O)c1c(NC(=O)c2cc(-c3ccccc3OC)on2)sc(C)c1C	73*	x	x	x
CCCCS(=O)(=O)Nc1nccs1	99	-4	-0.6	-15
CC(C)c1nnc(NC(=O)CSc2nc(-c3ccccc3)cc(=O)[nH]2)s1	102	12	-0.4	-19
S=c1sc2ccccc2n1CN1CCN(c2ccccn2)CC1	99	145	-0.35	-30
COC(=O)C1=C(C)NC(C)=C(C(=O)OC)C1c1ccccc1	x	x	1.1	x
CC(O)CNCc1ccc(-c2ccccc2)o1 (stereo unspecified)	100	2	-0.1	8
C1=C(C23CC4CC(CC(C4)C2)C3)SC2=NCCN12	99	69*	0.2	-7
O=C(OCCN1C(=O)c2ccccc2C1=O)c1cccc(S(=O)(=O)N2CCCCC2)c1	103	-2	1.4	-36
N#Cc1ccc(C(=O)N2CCCSC2=NCCc2ccccc2)cc1	99	3	-0.2	6
Cc1nnc2c(Nc3ccccc3I)nc3nonc3n12	107	-16	-2.8*	-21
Cc1c2cnn(CC(=O)NC(C)c3ccc4c(c3)OCCO4)c(=O)c2c(C)n1Cc1ccc(F)cc1 (stereo unspecified)	104	5	2	1
CCN(CC)c1nc2n(c(=S)n1)CCS2	102	-2	0.9	30*
CC(C)N=C(N)/N=C(\N)Nc1ccc(Cl)cc1	99	-16	x	0
SMILES	Polio RdRp inh	MbtI inh	AID504770	MenB inh
CCN(CC)c1ccc(/C=C2/SC(=Nc3cccc(C)c3)NC2=O)c(OC)c1	46	x	0.4	-80
O=C(CC1NC2CCCCC2NC1=O)NCc1ccccc1 (stereo unspecified)	102	-4	-0.6	-4
CC12COC3(C(=O)N4CCCCC4)CC1CCC32C (stereo unspecified)	101	0	-0.15	x
O=c1c(/C=N/NC2CCS(=O)(=O)C2)c(N2CCCCC2)nc2ccccn12 (stereo unspecified)	101	92	1.5	-3
CN1CCN(S(=O)(=O)c2ccc3oc(=O)c4ncn(C)c4c3c2)CC1	102	-179	-2.4*	-6
c1coc(CNc2nc(C34CC5CC(CC(C5)C3)C4)cs2)c1	91	59*	0.7	-26
CCCCCSc1ncnc2c1sc1nc(N3CCOCC3)c3c(c12)CCCC3	105	x	x	x
CSC1=C(C#N)C2(CCCC2)C(C#N)C(=O)N1 (stereo unspecified)	105	-12	-0.05	x
CCOC(=O)c1c(NC(=O)c2cc(-c3ccc(OC)c(OC)c3)on2)sc2c1CCCC2	98	x	x	x
Cc1ccc(N2C(=O)C=CC2=O)cc1	103	100*	-1.4	7
N#Cc1ccc(N2C(=O)CSC(c3ccccc3)C2=O)cc1 (stereo unspecified)	x	x	-0.5	x
COc1ccc(NC(=O)c2c(NC(=O)c3ccncc3)sc3c2CCC(C(C)(C)C)C3)cc1 (stereo unspecified)	102	x	x	x
CCOC(=O)c1[nH]c2ccccc2c1NC(=O)Cc1ccc(OCC)cc1	x	x	-0.5	x
O=C(OCC(=O)N1CCc2ccccc2C1)c1ccccc1	84*	3	-0.45	-23
Cc1ccc(S(=O)(=O)c2[nH]c(=S)sc2N2CCOCC2)cc1	x	93*	-0.2	-37
NCC1CCN(Cc2ccccc2)C1 (stereo unspecified)	103	34	0.45	28*
N#CC1=C(SCc2ccccc2)SC(CO)NC1=O (stereo unspecified)	100	11	0.5	38*
CCC(=O)N(c1n[nH]c(=S)s1)C1CC1	x	91*	-0.65	-13
